Only a selection was taken, and hits are over-represented in it overall.
KDM5B inhibitor: KDM5B demethylase inhibition; Q9UGL1; KDM5B demethylase, FDH-coupled NADH fluorescence (FDH is formaldehyde dehydrogenase); actives 2.6% (n = 220,000); AID 1347165; Potency, µM (top dose mostly 57.7 µM), hits mostly inhibitors; active = well fitted inhibition curve with a large enough effect; note: 0% is about no effect; nearly all actives have a fitted effect of over 70% in size
Target sequence (Q9UGL1 whole entry, looked up): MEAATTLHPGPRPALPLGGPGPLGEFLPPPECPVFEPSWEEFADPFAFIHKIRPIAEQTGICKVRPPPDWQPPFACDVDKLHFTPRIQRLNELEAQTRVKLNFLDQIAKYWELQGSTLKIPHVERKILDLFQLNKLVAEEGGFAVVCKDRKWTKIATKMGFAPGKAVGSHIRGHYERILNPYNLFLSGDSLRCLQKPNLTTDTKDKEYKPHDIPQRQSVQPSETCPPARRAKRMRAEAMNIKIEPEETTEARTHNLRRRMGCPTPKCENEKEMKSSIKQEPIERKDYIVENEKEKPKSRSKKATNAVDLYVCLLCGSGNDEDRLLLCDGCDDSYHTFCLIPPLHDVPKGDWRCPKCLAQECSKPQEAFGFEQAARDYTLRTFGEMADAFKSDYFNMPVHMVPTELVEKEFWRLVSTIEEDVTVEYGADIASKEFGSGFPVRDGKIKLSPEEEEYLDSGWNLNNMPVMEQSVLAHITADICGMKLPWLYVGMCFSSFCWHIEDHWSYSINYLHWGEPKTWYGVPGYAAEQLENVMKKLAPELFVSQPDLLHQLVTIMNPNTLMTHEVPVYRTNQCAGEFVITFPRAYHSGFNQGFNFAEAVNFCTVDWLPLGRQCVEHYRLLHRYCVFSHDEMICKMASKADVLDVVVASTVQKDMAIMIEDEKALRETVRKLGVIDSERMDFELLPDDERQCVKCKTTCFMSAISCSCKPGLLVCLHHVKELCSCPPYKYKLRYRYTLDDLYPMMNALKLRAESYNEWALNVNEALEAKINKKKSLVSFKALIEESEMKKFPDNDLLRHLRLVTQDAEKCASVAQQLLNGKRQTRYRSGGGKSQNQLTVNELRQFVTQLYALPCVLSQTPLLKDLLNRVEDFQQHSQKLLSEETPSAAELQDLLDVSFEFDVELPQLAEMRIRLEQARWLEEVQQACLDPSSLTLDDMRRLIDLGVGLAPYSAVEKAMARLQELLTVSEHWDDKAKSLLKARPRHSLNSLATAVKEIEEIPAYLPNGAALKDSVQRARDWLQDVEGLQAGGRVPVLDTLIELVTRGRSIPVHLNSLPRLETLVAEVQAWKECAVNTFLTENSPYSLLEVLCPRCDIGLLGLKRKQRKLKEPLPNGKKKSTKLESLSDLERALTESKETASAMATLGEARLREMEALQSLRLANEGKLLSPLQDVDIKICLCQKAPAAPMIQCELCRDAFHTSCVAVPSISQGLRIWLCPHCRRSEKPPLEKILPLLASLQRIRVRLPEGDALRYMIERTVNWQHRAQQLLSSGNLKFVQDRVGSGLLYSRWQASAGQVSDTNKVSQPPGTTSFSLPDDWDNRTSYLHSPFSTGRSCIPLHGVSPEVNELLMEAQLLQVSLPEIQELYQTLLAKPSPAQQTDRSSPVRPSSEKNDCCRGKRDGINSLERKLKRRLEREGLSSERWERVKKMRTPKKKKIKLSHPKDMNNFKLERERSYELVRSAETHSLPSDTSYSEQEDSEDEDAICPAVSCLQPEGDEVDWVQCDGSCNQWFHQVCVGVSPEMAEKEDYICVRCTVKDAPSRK
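Inhibition is measured as reduced NADH fluorescence generation from FDH coupling to formaldehyde release. Truncated KDM5BΔAP at 200 nM final acts on H3K4me3 peptide (12.5 µM in substrate mix) in pH 7.5 HEPES buffer with Tween-20, 30 min, room temperature.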
Starred values were filed as active, the others as inactive; i = inactive; ! = a repeat was not active. Potency is the fitted concentration of half-maximal effect.

SMILES	KDM5B inhibitor
COc1cc(-c2ccnc3nc(CCc4ccccc4)nn23)cc(OC)c1OC	14µM*
CCCN(C(=O)Cn1nc(Cc2ccncc2)c2ccccc2c1=O)c1ccc(F)cc1	i
O=c1c2ccccc2c(-c2ccc(Cl)cc2)nn1-c1cc(N2CCNCC2)ccc1[N+](=O)[O-]	i
O=C(N[C@H]1C[C@H]2C(=O)NC[C@@H](CCC(=O)N3CCN(c4ccccc4)CC3)N2C1)C1CC1	i
O=C1COc2ccc(-c3ccccc3F)nc2CN1Cc1ccccc1	i
O=C(NCCCCc1ccccc1)c1ccc(C(=O)NCCCCc2ccccc2)cc1	i
Cc1c(C(=O)N(Cc2nc3ccccc3c(=O)[nH]2)C(C)C)oc2ccc(Br)cc12	i
CC(C)(C)c1ccc(-c2nc(C3CC(=O)N(c4ccc(F)cc4)C3)no2)cc1 (centres undefined)	i
COCCOc1ccc(C(=O)N[C@@H]2CN(C(=O)Nc3ccc(F)cc3)CCC[C@H]2O)cc1	i
CNC(=O)c1ccc2c(c1)NC(C)(COc1ccccc1)CO2 (centres undefined)	32µM*
CCN(CC)CCNC(=O)c1ccc2c(c1)n(Cc1cccc(F)c1)c(=O)c1ccnn12	28µM*
CCCCn1cnc2c1c(=O)n(CC(O)c1ccccc1)c(=O)n2CC(C)C (centres undefined)	i
CN1Cc2cccn2CC1CNC(=O)c1cnn(C)c1 (centres undefined)	22µM*
CCc1nn2c(-c3ccco3)ccnc2c1-c1ccccc1	i
COc1ccccc1NC(=O)C1CC2CCC1C2 (centres undefined)	i
O=C(NCCc1cnc(-c2ccccc2)[nH]1)c1ccc(Br)cc1	i
CCOC(=O)c1nc2ccccc2nc1N1CCN(c2ccc(Cl)cc2)CC1	i
Cc1ccc(S(=O)(=O)c2nnn3c2nc(N2CCOCC2)c2ccccc23)cc1	79µM*
CC1(CCCCc2ccccc2)COc2ccc(C(=O)NC3CCOCC3)cc2N1 (centres undefined)	35µM*
Cc1noc(C)c1-c1cc2c(cc(C)n2CCN(C)C)c(Nc2ccncn2)n1	32µM*
COc1ccc(-c2cc(-c3ccccc3)nc3c(C)noc23)cc1OC	25µM*
Cc1ccsc1CNC(=O)c1cccnc1	i
O=c1cc(-c2ccccc2)c2cc3c(-c4ccccc4)coc3cc2o1	i
Fc1cccc(Cc2noc(-c3nc(-c4ccccc4F)no3)n2)c1	i
O=[S+]([O-])(c1ccc(Cl)cc1)c1nnn2c1nc(N1CCC(F)CC1)c1ccccc12	i
SMILES	KDM5B inhibitor
O=C(Nc1cccc(C(=O)O)c1O)c1ccco1	i
Cc1ccc(-c2nnc(SCC(=O)N3CCC(C)CC3)n2N)cc1	i
Cc1ccc(SC(Sc2ccc(C)cc2)=C(Cl)/C=N/O)cc1	i
CCOC(=O)C(NC(=O)C1CC1c1cccc(C)c1)C(=O)OCC (centres undefined)	i
CCOc1c(Br)cc(/C=C/C(=O)c2ccc(F)cc2)cc1OC	i
Cc1oc(-c2ccccc2)nc1CN(CC(N)=O)C(C)C	i
COCCNc1ncc(-c2cccc(N[S+](C)(=O)[O-])c2)c2c1OCC2	35µM*
Cn1c(SCc2ccc(F)cc2)nc2ccc(C(=O)NCc3ccc(Cl)cc3)cc21	i
CC(=O)c1c(C)[nH]c(C(=O)C(C)Sc2ccc(F)c(Cl)c2)c1C (centres undefined)	i
COCCn1c(N2CCN(Cc3ccc(Cl)cc3)CC2)nc2c1c(=O)[nH]c(=O)n2C	i
c1cnc2nc(C3CCCN3)[nH]c2c1 (centres undefined)	13µM*!
CN1C[C@@H]2CCCN3CCC[C@@H]([C@H]23)[C@H]1CCCC(=O)NCCN1CCOCC1	i
CCc1ccc(NC(=O)COC(=O)C2CC(=O)N(c3ccc(Br)cc3)C2)cc1 (centres undefined)	i
CCc1ccc(CN2CCC(CNC(=O)c3ccc(C)nc3)C2)nc1 (centres undefined)	16µM*
C=CCO[C@@H]1CCN2C(=O)c3cc(-c4ccccc4F)ccc3NC(=O)[C@H]12	i
O=C(O)c1ccc(CN2CC[C@H](c3nnc(-c4ccc(Cl)cc4)o3)C2)cc1	i
CS(=O)(=O)c1ccc2sc(N)nc2c1	i
CSCCC(NC(=O)Cc1ccc2c(c1)CCCC2)c1nc2ccccc2[nH]1 (centres undefined)	i
CCc1ccc(-c2cc(C(F)(F)F)on2)cc1S(=O)(=O)NCc1ccc(OC)cc1	i
O=C(CSc1ncnc2ccccc12)Nc1ccccc1Oc1ccccc1	i
Cc1oc(-c2ccc(C(=O)NCCCN3CCOCC3)cc2)nc1CSc1ccccc1	i
Cc1ccc(OCC(O)Cn2nc(-c3cccs3)oc2=O)c(C)c1 (centres undefined)	i
Cc1ccc(-c2nnc([C@H]3CCN(C(=O)CCC(=O)O)C3)o2)cc1	i
O=C(NC1CCN(c2cc(-c3ccccc3)[nH]n2)C1)c1ccccc1 (centres undefined)	i
O=C1COc2ccc(-c3ccccc3)nc2CN1	i
SMILES	KDM5B inhibitor
O=C(c1ccccn1)N1CCN(c2cc(-c3cccs3)[nH]n2)CC1	i
CC(=O)Nc1ccc(CC(=O)N2CCc3c(nc4cc(-c5ccccc5Cl)[nH]n4c3=O)C2)cc1	25µM*
CCOc1ccc(-c2cc3c(=O)n(CCNC(=O)c4ccc(C)cc4)ccn3n2)cc1	i
CC(=O)c1ccc(N2CCN(C(=O)c3ccc(Cn4cncn4)cc3)CC2)cc1	i
CN1CCNc2nc(COc3ccc(Oc4ccccc4)cc3)n(Cc3ccccc3)c2C1=O	i
Cn1ccc2c(C(=O)NCCC(N)=O)nc(-c3ccccc3)cc21	32µM*
CSc1ccccc1C(=O)OCC(=O)NCc1cccs1	i
CCOc1cccc2cc(S(=O)(=O)N3CCCC3)c(=O)oc12	i
O=C(NCc1cccnc1)c1ccc2c(c1)N(C(=O)c1ccc(F)cc1)CC2	i
CC(C(=O)N1CCc2ccccc2C1)N(C)Cc1c(F)cccc1Cl (centres undefined)	i
COc1ccccc1C(=O)NCCC(=O)N1CCCC(C(F)(F)F)C1 (centres undefined)	i
O=C(Cn1nc(-c2ccccc2)ccc1=O)NCCCN1CCOCC1	i
CN1CCN(c2ccc(-c3cc4c(ccn4C)c(C(=O)NCCC(N)=O)n3)cc2)CC1	i
O=C(c1ccc2nc[nH]c2c1)N1CCCC2(C1)Nc1cccnc1NC2=NC1CCCC1 (centres undefined)	28µM*
Cc1cccc(CN2CCC(CNC(=O)c3cnc(N4CCOCC4)c4ccccc34)CC2)c1	i
O=c1n(-c2ccncc2)nc2n1CCN(Cc1ccc(C(F)(F)F)cc1)C2	i
Cc1cc2oc(=O)cc(CN3CCN(CCO)CC3)c2cc1Cl	i
O=C(c1nc(-c2cc(Cl)cc(Cl)c2)c2ccccn12)N1CCN(c2ncccn2)CC1	i
COCCn1c(C)c(C)c(S(=O)(=O)c2ccccc2)c1NC(=O)C(C)C	i
Cc1ccc(NC(=O)c2ccccc2C(F)(F)F)c(F)c1	i
O=C(Nc1nonc1-c1ccc(Cl)cc1)c1ccc(Cl)cc1	i
COc1ccccc1/C=C(\C#N)c1nc2ccccc2[nH]1	i
CCc1nn2c(-c3ccco3)ccnc2c1-c1ccc(F)cc1	i
O=C(NCc1ccc(Cl)cc1)OCc1ccccc1	i
Cc1cc(C(=O)NCC(F)(F)F)c2c(C3CCNCC3)noc2n1	i
SMILES	KDM5B inhibitor
C#CCNC(=O)c1csc(-c2ccc(C)cc2)n1	i
O=C(Nc1ccc(Cl)c(Cl)c1)C(=O)c1c[nH]c2ccccc12	i
CN1CC2(CCCN(CC3CC3)C2)c2cc(C(=O)NCCc3ccccc3)ccc21 (centres undefined)	35µM*
Cn1cc(-c2cnc3[nH]cc(CC(=O)Nc4cccnc4)c3c2)cn1	40µM*
CS(=O)(=O)N1CCc2cc(C(=O)NCCc3ccccc3)ccc21	i
CCCn1cc(CNc2cc(CC)nc3c(C)c(C)nn23)cn1	i
